From PubChem
Shown is part of a subset that was picked to be rich in hits.
mHTT CaM bind – mHTT-calmodulin interaction abrogation; AlphaScreen His-mHTT/GST-CaM binding, luminescence; inhibition, % at 15 µM; 3.6% of 190,000 active; AID 1671202;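 also: 0% = both proteins with DMSO and 100% = one protein alone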
Target sequence (P42858 whole entry, looked up, stated change not applied): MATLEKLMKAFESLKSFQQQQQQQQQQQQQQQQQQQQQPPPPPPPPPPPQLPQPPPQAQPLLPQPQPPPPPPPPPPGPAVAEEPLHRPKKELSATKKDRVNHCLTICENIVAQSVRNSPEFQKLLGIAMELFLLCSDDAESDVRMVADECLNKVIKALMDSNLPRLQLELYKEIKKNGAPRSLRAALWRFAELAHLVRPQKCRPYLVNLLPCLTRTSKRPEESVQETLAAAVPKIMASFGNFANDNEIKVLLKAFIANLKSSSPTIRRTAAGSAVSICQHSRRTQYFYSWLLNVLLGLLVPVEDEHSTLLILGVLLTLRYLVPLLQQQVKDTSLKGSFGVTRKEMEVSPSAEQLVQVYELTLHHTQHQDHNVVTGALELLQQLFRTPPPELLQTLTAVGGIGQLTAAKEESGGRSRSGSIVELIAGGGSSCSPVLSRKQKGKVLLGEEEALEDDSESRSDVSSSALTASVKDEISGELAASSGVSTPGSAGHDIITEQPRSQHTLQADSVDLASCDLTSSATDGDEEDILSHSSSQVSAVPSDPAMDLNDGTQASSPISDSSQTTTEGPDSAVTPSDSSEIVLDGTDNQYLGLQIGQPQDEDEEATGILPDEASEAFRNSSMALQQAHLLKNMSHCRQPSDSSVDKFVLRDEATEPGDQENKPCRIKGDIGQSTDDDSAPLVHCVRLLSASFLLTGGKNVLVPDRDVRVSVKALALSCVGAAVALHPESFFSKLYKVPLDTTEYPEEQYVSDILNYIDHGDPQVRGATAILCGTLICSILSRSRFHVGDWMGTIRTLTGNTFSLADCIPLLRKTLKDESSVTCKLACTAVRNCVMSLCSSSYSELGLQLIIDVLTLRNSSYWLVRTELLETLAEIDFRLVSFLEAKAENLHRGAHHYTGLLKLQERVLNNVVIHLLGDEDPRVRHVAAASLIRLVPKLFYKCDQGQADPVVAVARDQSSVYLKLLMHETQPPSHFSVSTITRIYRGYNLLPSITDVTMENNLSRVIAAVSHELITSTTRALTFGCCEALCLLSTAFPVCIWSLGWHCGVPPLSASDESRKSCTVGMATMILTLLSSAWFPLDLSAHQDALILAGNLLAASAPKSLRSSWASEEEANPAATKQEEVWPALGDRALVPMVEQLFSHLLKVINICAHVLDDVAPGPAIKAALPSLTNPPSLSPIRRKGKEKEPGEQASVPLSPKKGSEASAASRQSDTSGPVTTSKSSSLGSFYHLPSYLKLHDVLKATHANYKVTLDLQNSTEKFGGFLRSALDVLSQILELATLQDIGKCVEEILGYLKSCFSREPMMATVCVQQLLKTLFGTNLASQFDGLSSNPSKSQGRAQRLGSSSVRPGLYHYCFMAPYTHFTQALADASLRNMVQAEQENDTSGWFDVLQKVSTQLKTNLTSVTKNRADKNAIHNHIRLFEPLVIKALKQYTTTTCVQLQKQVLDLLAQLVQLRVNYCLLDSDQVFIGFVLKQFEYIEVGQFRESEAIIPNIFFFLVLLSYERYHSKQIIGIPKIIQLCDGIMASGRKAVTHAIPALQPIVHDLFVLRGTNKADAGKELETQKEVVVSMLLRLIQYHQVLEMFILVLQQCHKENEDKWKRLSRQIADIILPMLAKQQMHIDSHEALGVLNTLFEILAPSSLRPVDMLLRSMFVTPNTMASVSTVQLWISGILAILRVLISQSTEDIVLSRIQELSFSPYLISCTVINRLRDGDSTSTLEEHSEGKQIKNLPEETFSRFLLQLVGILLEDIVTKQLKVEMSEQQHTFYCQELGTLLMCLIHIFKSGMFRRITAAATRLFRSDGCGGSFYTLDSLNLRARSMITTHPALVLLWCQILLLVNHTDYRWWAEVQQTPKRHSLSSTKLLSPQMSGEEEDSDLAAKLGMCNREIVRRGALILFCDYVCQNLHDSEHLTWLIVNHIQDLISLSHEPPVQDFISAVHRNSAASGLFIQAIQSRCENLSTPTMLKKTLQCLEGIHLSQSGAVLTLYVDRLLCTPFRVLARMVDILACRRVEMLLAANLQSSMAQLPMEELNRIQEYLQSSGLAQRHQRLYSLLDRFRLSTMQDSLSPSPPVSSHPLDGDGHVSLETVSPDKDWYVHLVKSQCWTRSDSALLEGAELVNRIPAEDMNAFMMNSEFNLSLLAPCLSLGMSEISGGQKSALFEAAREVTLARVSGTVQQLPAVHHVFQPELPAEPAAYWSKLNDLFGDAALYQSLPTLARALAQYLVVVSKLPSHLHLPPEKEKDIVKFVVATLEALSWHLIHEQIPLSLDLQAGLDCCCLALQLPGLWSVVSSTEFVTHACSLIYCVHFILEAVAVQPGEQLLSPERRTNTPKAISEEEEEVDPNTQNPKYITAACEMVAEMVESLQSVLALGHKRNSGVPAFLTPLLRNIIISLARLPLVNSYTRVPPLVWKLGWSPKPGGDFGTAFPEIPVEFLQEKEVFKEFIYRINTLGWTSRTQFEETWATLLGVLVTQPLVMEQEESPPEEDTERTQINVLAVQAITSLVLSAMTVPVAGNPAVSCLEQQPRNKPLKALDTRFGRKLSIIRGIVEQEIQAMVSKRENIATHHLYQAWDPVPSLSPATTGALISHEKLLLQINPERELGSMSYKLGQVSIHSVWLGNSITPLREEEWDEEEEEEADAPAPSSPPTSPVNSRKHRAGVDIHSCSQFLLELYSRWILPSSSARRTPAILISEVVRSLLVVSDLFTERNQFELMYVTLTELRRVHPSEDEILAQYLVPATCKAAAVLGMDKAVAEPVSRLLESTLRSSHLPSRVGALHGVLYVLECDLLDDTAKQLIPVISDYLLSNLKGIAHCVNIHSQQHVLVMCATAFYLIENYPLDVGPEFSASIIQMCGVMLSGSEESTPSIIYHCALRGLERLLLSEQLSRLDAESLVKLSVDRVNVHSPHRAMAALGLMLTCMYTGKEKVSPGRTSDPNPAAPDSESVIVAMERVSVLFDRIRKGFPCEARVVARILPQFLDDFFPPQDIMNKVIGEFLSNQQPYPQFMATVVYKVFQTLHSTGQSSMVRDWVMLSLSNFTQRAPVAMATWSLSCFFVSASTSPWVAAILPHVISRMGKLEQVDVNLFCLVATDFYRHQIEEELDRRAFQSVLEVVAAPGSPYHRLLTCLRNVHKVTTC
Pf apPOL inh – Pf-apPOL DNA polymerase inhibition. Recombinant Pf-apPOL, molecular beacon fluorescence, 1.5 h. inhibition, % at 10 µM. 0.25% of 210,000 active. AID 1794808
Active calls of the source: *. Rule as the data show it: active = inhibition above about 50%; inactive = the rest.

What do the screens show for `O=C(Nc1c2c(nn1-c1ccc(Oc3ccccc3)cc1)CSC2)C1CC1`?
mHTT CaM bind: 56*; Pf apPOL inh: -10

What do the screens show for `O=C(CCCOc1ccccc1)N1CCN(Cc2ccc3c(c2)OCO3)CC1`?
mHTT CaM bind: 14; Pf apPOL inh: -7

How did CCC(=O)N1CCOC(COc2cccc(OC)c2)C1 (stereo not given) do in these assays?
mHTT CaM bind: -5; Pf apPOL inh: -2

Results for COc1ccc(S(=O)(=O)NCCC2CCN(C(=O)c3ccccc3)CC2)cc1 ?
mHTT CaM bind: 28; Pf apPOL inh: 1

What do the screens show for `O=C(Cc1ccsc1)N1CCC(n2c(-c3ccoc3)nc3cccnc32)C1` (stereo not given)?
mHTT CaM bind: 6; Pf apPOL inh: 2

What do the screens show for `CSC1=NSC2=NC(=O)/C(=C\c3ccc([N+](=O)[O-])o3)C(=N)N12`?
mHTT CaM bind: 100*; Pf apPOL inh: 0

How did O=C(Nc1nc2ccccc2[nH]1)c1ccc(-n2ccnc2)nn1 do in these assays?
mHTT CaM bind: 94*; Pf apPOL inh: 0

What do the screens show for `Cn1cc(C(=O)Nc2ccccc2C(F)(F)F)c2ccccc2c1=O`?
mHTT CaM bind: -6; Pf apPOL inh: -7

What do the screens show for `CC(C)(C)NC(=O)C(=O)NCc1cccnc1`?
mHTT CaM bind: -7; Pf apPOL inh: -2

How did Cc1ccc2[nH]c3c(c2c1)CC(NC(=O)CC1C=CCC1)CC3 (stereo not given) do in these assays?
mHTT CaM bind: 97*; Pf apPOL inh: 6

Results for O=C1CCCC2=C1C(c1ccco1)C1=C(N2)c2ccccc2C1=O (stereo not given) ?
mHTT CaM bind: 26; Pf apPOL inh: -2

How did CC(=O)N1CCCn2nc(-c3ccc(F)cc3)cc2C1 do in these assays?
mHTT CaM bind: 0; Pf apPOL inh: 1

How did NC(=O)c1oc2ccccc2c1NC(=O)C12CC3CC(CC(C3)C1)C2 do in these assays?
mHTT CaM bind: 100*; Pf apPOL inh: 6

How did COc1ccc(C)cc1NC(=O)C1CC(=O)N(CCc2c[nH]c3ccc(Cl)cc23)C1 (stereo not given) do in these assays?
mHTT CaM bind: 14; Pf apPOL inh: -2

How did CCOc1ccc(CN2CCc3nc(N4CCC(C)CC4)ncc3C2)cc1 do in these assays?
mHTT CaM bind: 27; Pf apPOL inh: -4

What do the screens show for `O=C(O)C1CCC(C(=O)NCc2ccc(Cl)c(Cl)c2)S1` (stereo not given)?
mHTT CaM bind: 8; Pf apPOL inh: 1

What do the screens show for `CCCN1CCN(c2ncc3c(n2)CCN(Cc2ccc(CC)cc2)C3)CC1`?
mHTT CaM bind: 16; Pf apPOL inh: -4

Results for CCn1c(-c2ccccc2)c(C)sc1=Nc1cccc([N+](=O)[O-])c1 ?
mHTT CaM bind: 57*; Pf apPOL inh: 3

How did COc1ccc(OC)c(N2CC(O)(c3ccc(OC)c(OC)c3)[N+]3=C2CCCCC3)c1 (stereo not given) do in these assays?
mHTT CaM bind: 4; Pf apPOL inh: 3

How did C=CCc1cccc2cc(-c3nc4ccccc4s3)c(=O)oc12 do in these assays?
mHTT CaM bind: 2; Pf apPOL inh: -1

Results for CSc1ccccc1NC(=O)c1cn2c(n1)CSCC2 ?
mHTT CaM bind: 19; Pf apPOL inh: -7

Results for O=C(Nc1nnc(COc2ccccc2)o1)c1ccccn1 ?
mHTT CaM bind: 0; Pf apPOL inh: -9

What do the screens show for `O=C(CN1C(=O)CCC1=O)N1CCOC(c2ccc(C(F)(F)F)cc2)C1` (stereo not given)?
mHTT CaM bind: -2; Pf apPOL inh: 7

What do the screens show for `Cc1ccc(NC(=O)N2CCCC2c2nc(-c3ccccc3)no2)cc1` (stereo not given)?
mHTT CaM bind: -5; Pf apPOL inh: 0

Results for CCOc1ccc(Nc2nc(-c3sc(NC(C)=O)nc3C)cs2)cc1 ?
mHTT CaM bind: 64*; Pf apPOL inh: 8

Results for CCc1ccc(NC(=O)N2CC(c3nc(C)no3)C3(CCOCC3)C2)cc1 (stereo not given) ?
mHTT CaM bind: -1; Pf apPOL inh: -11

How did O=C(c1cccnc1)N1CCN(Cc2ccccc2[N+](=O)[O-])CC1 do in these assays?
mHTT CaM bind: -2; Pf apPOL inh: -11

Results for CCOc1ccccc1NC(=O)N1CCc2nc(-c3ccc(OC)cc3)ncc2C1 ?
mHTT CaM bind: 15; Pf apPOL inh: -3

What do the screens show for `COc1ccc(OC)c(NC(=O)N2CCc3cn(C)c4cccc(c34)C2)c1`?
mHTT CaM bind: 62*; Pf apPOL inh: 3

How did O=C(Nc1c2c(nn1-c1ccccc1)CSC2)C1CC1 do in these assays?
mHTT CaM bind: 22; Pf apPOL inh: -4

What do the screens show for `Cc1ccc(C(Nc2ccccn2)c2ccc3ccc(C)nc3c2O)cc1` (stereo not given)?
mHTT CaM bind: 72*; Pf apPOL inh: -12

How did CCCc1cc(-c2oncc2-c2ccc3c(c2)OCCO3)c(O)cc1OC do in these assays?
mHTT CaM bind: 63*; Pf apPOL inh: 3

How did COc1nc(-c2ccccc2)c2cc(Br)ccc2n1 do in these assays?
mHTT CaM bind: -8; Pf apPOL inh: -3

How did COCCCNC(=O)c1cc2n(n1)CCCN(Cc1cccc(C)c1)C2=O do in these assays?
mHTT CaM bind: -4; Pf apPOL inh: 3

Results for CCOc1ccc(N2COc3ccc(Br)cc3C2)cc1 ?
mHTT CaM bind: 84*; Pf apPOL inh: -1

How did COC(=O)COc1ccc2c(-c3cc4cc(Br)ccc4oc3=O)cc(=O)oc2c1 do in these assays?
mHTT CaM bind: 0; Pf apPOL inh: -4

What do the screens show for `C/C=C1\CC[N+]2(C)CCC34C(=C(C=O)C1CC32)N(C)c1ccccc14` (stereo not given)?
mHTT CaM bind: -2

What do the screens show for `Cc1ccc(C2=C/C(=C\C=C\c3ccccc3)C(=O)O2)cc1`?
mHTT CaM bind: 25; Pf apPOL inh: 62*

How did Cc1cc(O)c(C(C[N+](=O)[O-])c2ccc(Cl)cc2Cl)c(=O)o1 (stereo not given) do in these assays?
mHTT CaM bind: 3; Pf apPOL inh: 2

What do the screens show for `CN(C)c1ccc(CC2C(=O)Nc3ccccc32)cc1` (stereo not given)?
Pf apPOL inh: 6

What do the screens show for `CCOc1ccccc1NC(=O)C1CCN(c2ncnc3c2nc2n3CCCCC2)CC1`?
mHTT CaM bind: -7; Pf apPOL inh: 3

What do the screens show for `COc1cc2c(cc1OC)C(COc1ccccc1OC)N(C(C)=O)CC2` (stereo not given)?
mHTT CaM bind: -7; Pf apPOL inh: 0

What do the screens show for `O=C1NC(c2ccc3c(c2)OCO3)Nc2sc3c(c21)CCCC3` (stereo not given)?
mHTT CaM bind: 1; Pf apPOL inh: -8

Results for CCCC1C(C#N)=C(N)SC(N)=C1C#N ?
mHTT CaM bind: 4; Pf apPOL inh: -6

How did COC(=O)C(C)NC(=O)N1CCC2(CC1)Nc1ccccc1-n1cccc12 (stereo not given) do in these assays?
mHTT CaM bind: 55*; Pf apPOL inh: 3

How did CCc1ccc(C(Nc2ccccn2)c2ccc3cccnc3c2O)cc1 (stereo not given) do in these assays?
mHTT CaM bind: 97*; Pf apPOL inh: -2

How did CCCCCCN1C[C@H](n2cc(C3CC3)nn2)[C@@H](O)C[C@@H]1c1ccc(OC)cc1 do in these assays?
mHTT CaM bind: 98*; Pf apPOL inh: -3

How did Nc1nc2n(n1)C(c1ccccc1)CC(c1ccc(Br)cc1)N2 (stereo not given) do in these assays?
mHTT CaM bind: 2; Pf apPOL inh: -4

Results for CCC(=O)Nc1ncc2c(n1)CC(c1cccc(Cl)c1)CC2=O (stereo not given) ?
mHTT CaM bind: -4; Pf apPOL inh: 7

What do the screens show for `COCCC1CCN(C(=O)C(C)c2ccccc2)CC1` (stereo not given)?
mHTT CaM bind: 1; Pf apPOL inh: 1
